# Experimental data reported in PubChem BioAssay (NCI).
# Compounds without any hit were thinned out: in the full panel of roughly 83,000, 20% have a hit.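 Values shown are percent growth following 48 h exposure of cells in 96-well plates to a single concentration of compound; below 10 was considered active.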 Active and inactive are the calls of the source.
# Tested on: ACHN renal
# Assay: NCI-60 one-dose screen, 48 h (100 = growth as untreated, 0 = no growth, -100 = all killed)
# Conditions: 10 µM unless noted
# Procedure: Growth inhibition of the ACHN human tumor cell line is measured as a screen for anti-cancer activity. Cells are grown in 96 well plates and exposed to the test compound for 48 hours. Compounds are tested at a single concentration, which is 10^-5 M for most compounds. The reported endpoint is percent growth (GI% or GIPRCNT), where numbers from 0 - 100% represent growth inhibition, and numbers from -100% - 0 represent cell death. For example, a value of 40 represents 60% growth inhibition. A value of 0 means no net growth occurred over the course of the experiment. A value of -40 indicates 40% of cells at the beginning of the experiment died by the end of the experiment. A value of -100 means all cells are dead at the end of the experiment.
# NCI-60 Human Tumor Cell Lines Screen was performed using the standard one-dose NCI protocol, which is described in more detail at https://dtp.cancer.gov/discovery_development/nci-60/default.htm.
# Compounds with GIPRCNT values below 10 were considered active. Activity score was based on GIPRCNT using the following formula: […]
# Score is 0 for GIPRCNT values of 100 or above, 50 for GIPRCNT values of 0, and 100 for GIPRCNT values of -100.
row,SMILES,growth
1,O=C1Nc2ccccc2/C1=C/c1cn(C(=O)c2c(Cl)cccc2Cl)c2ccccc12,43.6% (inactive)
2,N#Cc1c(-c2ccccn2)[nH]c(=S)[nH]c1=O,108% (inactive)
3,NC1=NCc2nc3ccccc3c(=O)n2C1,99.5% (inactive)
4,N#Cc1c(-c2cccc(Cl)c2)cc(-c2cccc(F)c2)[nH]c1=O,90.3% (inactive)
5,N#Cc1c(N2CCNCC2)nc2sc3cc(Cl)c(Cl)cc3n2c1=N,102% (inactive)
6,Cc1ccc(Cc2cnc(NC(=O)c3ccc4noc(-c5ccccc5)c4c3)s2)cc1,99% (inactive)
7,COc1cc(C(=O)/C=C/c2c(-c3ccc(F)cc3)nc3sc(C)cn23)cc(OC)c1OC,46.5% (inactive)
8,Cc1ccc(C2SCC(=O)N2Cc2ccccc2)cc1 (stereo not given),100% (inactive)
9,COc1ccc(N2CCN(c3nc(-c4cc(OC)c(OC)c(OC)c4)nc4ccccc34)CC2)cc1,90.6% (inactive)
10,O=C(O)c1ccc2c(c1Cl)C(=O)c1ccccc1C2=O,99.1% (inactive)
11,CCC(CO)Nc1nc2ccc(Cl)cc2c2ccccc12 (stereo not given),73.9% (inactive)
12,Cc1occc1-c1n[nH]c(=S)n1N1C(=O)CSC1=S,102% (inactive)
13,O=Cc1ccc(O)c2ncccc12,110% (inactive)
14,CCCCCCCCCCCCCCCCCC1=NCCN1CCOC1=C(Cl)C(=O)c2ccccc2C1=O,30.2% (inactive)
15,COc1ccc(C(=O)COc2ccc(/C=C3\Oc4ccccc4C3=O)cc2)cc1,101% (inactive)
16,O=C(c1ccc(Nc2nccc(NCCCCNc3ccnc4cc(Cl)ccc34)n2)cc1)N1CCCCC1,37.8% (inactive)
17,Cc1cc(NCc2cc(Nc3ccnc4cc(Cl)ccc34)ccc2F)nc(Cl)n1,46.6% (inactive)
18,C=C(C)[C@@H]1CC=C2c3sc(-c4ccc(C)cc4)nc3C[C@@H](C)[C@]2(C)C1,102% (inactive)
19,Cc1ccc2nc(NC(=O)CSc3nc(Nc4ccc([N+](=O)[O-])cc4)c(C#N)c(-c4ccccc4)n3)sc2c1,90.7% (inactive)
20,O=C(N/N=C/C=C/c1ccc([N+](=O)[O-])o1)c1cc2ccccc2cc1O,-3% (active)

row,SMILES,growth
1,Cc1ccccc1NC(=O)N/C(N)=N/c1nc(-c2cccc([N+](=O)[O-])c2)cs1,53.7% (inactive)
2,COc1cc(/C=N/NC(=O)Cn2c(C(C)C)nc3ccccc32)ccc1O,99.6% (inactive)
3,O=C(c1ccccc1)N1N=C(c2ccccc2)CC1c1nnc2n(Cc3ccccc3)c(=O)c3c4c(sc3n12)CCCC4 (stereo not given),99.8% (inactive)
4,CC1=C([Se]CC(OC(=O)CC[Se]c2ccccc2)C(=O)NCCCCCC(=O)OCc2ccccc2)C(=O)c2ccccc2C1=O (stereo not given),23.8% (inactive)
5,c1ccc(Nc2nc(-c3ccccn3)cs2)nc1,1.7% (active)
6,COc1ccc(-c2nc(SCCC(C)C)nc(N/N=C\c3cccc(Cl)c3)c2C#N)cc1,17.9% (inactive)
7,O=C(NCCCNc1cc(-c2cn(-c3ccccc3)nc2-c2cccc(O)c2)ccn1)c1ccccc1,45.8% (inactive)
8,N[C@@H](CCCCNCC(=O)O)C(=O)O,96.8% (inactive)
9,COc1ccc(C(=O)/C=C/c2c(C(F)(F)F)nc3sccn23)cc1OC,26.5% (inactive)
10,COc1ccc2oc3c(C)c4c(c(C)c3c2c1)C(=O)N(Cc1ccccc1)C4=O,88.3% (inactive)
11,CCCCCCCCCCCCCCCCCCOc1ccccc1CC(=O)OCCC[N+](C)(C)C,67.5% (inactive)
12,COc1cccc(-c2nc3sccn3c2-c2ccnc(NCCNS(=O)(=O)c3cccc(F)c3)c2)c1,20.5% (inactive)
13,Cc1cc(=O)[nH]c(N=Nc2c(O)[nH]c3ccccc23)n1,101% (inactive)
14,Nc1n[nH]c(-c2cc(Cl)ccc2O)c1-c1ccccc1,61.3% (inactive)
15,COc1cc(-c2n/c(=C\c3c(O)[nH]c4ccc(Cl)cc34)cc3c2=Nc2ccccc2-3)cc(OC)c1OC,-44.8% (active)
16,CNC(=O)c1cc(Oc2cccc3nc(Nc4ccc(F)c(Cl)c4)ccc23)ccn1,75.3% (inactive)
17,COc1ccc(C(=NN=C(N)N)c2ccc(OC)cc2)cc1,37.6% (inactive)
18,COc1ccc(C2CC(c3cccc(OC)c3)=NN2C(=O)c2cc(OC)c(OC)c(OC)c2)cc1 (stereo not given),46.9% (inactive)
19,COc1cccc(-c2nn(-c3ccccc3)cc2-c2ccnc(NCCNC(=O)Nc3ccc(Cl)c(Cl)c3)c2)c1,14.6% (inactive)
20,COc1cccc(-c2nn(-c3ccccc3)cc2-c2ccnc(NCCCNC(=O)c3cccc(C(F)(F)F)c3)c2)c1,31.7% (inactive)
